# Measured values reported in the supplement of paper PMC8728848.
# This is one part of a sample in which the strongest signals are shown more often than they occur.
# B1: Pwp4 (Candida glabrata) (protein)
# chain: MGSSHHHHHHSSGLVPRGSHMASVGNPITVSNVCSFPKNWHRTAGFRALTARLGIGIQSDSYKELLNYPGTFQLTTQQSSTTKPNFQISGLVGNIYGLTIVPSYLLVELTGYFVPPVSGEYTFSLEGSDDAAIIFIANPSTFKCGHVEDWPTAYDNDVTVTESIHATRTIYMIEGVAYPIRIAYYNGLSLGKLQASFTDPEGVKRVDWNGYIWRYDSCDTCSYV
# What was measured:
# Test in all cases: glycan array binding signal (z-score within array); higher = stronger binding
# Conditions in all cases: glycan notation: IUPAC condensed, linker removed
# [1] = biological target: GlcNAc(b1-3)Gal(b1-4)GlcNAc(b1-3)Gal(b1-4)GlcNAc(b1-2)[GlcNAc(b1-3)Gal(b1-4)GlcNAc(b1-3)Gal(b1-4)GlcNAc(b1-6)]Man(a1-6)[GlcNAc(b1-3)Gal(b1-4)GlcNAc(b1-3)Gal(b1-4)GlcNAc(b1-2)Man(a1-3)]Man(b1-4)GlcNAc(b1-4)[Fuc(a1-6)]GlcNAc
# Procedure, shortened: (§1)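 Glycan array data came from 3228 arrays in the Consortium for Functional Glycomics database, and only arrays with an available protein sequence were kept. Glycan names were put into IUPAC-condensed notation, and columns mapping to the same glycan were averaged. The binding signal is a within-array Z-score, averaged across arrays of one protein sequence run at different concentrations or buffers and across linkers. A negative Z-score can be read as non-binding.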
# [2] = biological target: GlcNAc(b1-3)Gal(b1-4)GlcNAc(b1-3)Gal(b1-4)GlcNAc(b1-3)Gal(b1-4)GlcNAc(b1-2)Man(a1-3)[GlcNAc(b1-3)Gal(b1-4)GlcNAc(b1-3)Gal(b1-4)GlcNAc(b1-3)Gal(b1-4)GlcNAc(b1-2)Man(a1-6)]Man(b1-4)GlcNAc(b1-4)GlcNAc
# Procedure, shortened: as §1
# [3] = biological target: GlcNAc(b1-3)Gal(b1-4)GlcNAc(b1-3)Gal(b1-4)GlcNAc(b1-3)Gal(b1-4)GlcNAc(b1-2)[GlcNAc(b1-3)Gal(b1-4)GlcNAc(b1-3)Gal(b1-4)GlcNAc(b1-3)Gal(b1-4)GlcNAc(b1-6)]Man(a1-6)[GlcNAc(b1-3)Gal(b1-4)GlcNAc(b1-3)Gal(b1-4)GlcNAc(b1-3)Gal(b1-4)GlcNAc(b1-2)Man(a1-3)]Man(b1-4)GlcNAc(b1-4)[Fuc(a1-6)]GlcNAc
# Procedure, shortened: as §1
# [4] = biological target: GlcNAc(b1-3)Gal(b1-4)GlcNAc(b1-3)Gal(b1-4)GlcNAc(b1-3)Gal(b1-4)GlcNAc(b1-3)Gal(b1-4)GlcNAc(b1-2)[GlcNAc(b1-3)Gal(b1-4)GlcNAc(b1-3)Gal(b1-4)GlcNAc(b1-3)Gal(b1-4)GlcNAc(b1-3)Gal(b1-4)GlcNAc(b1-6)]Man(a1-6)[GlcNAc(b1-3)Gal(b1-4)GlcNAc(b1-3)Gal(b1-4)GlcNAc(b1-3)Gal(b1-4)GlcNAc(b1-3)Gal(b1-4)GlcNAc(b1-2)Man(a1-3)]Man(b1-4)GlcNAc(b1-4)[Fuc(a1-6)]GlcNAc
# Procedure, shortened: as §1
# [5] = biological target: GlcNAc(b1-3)Gal(b1-4)GlcNAc(b1-3)Gal(b1-4)GlcNAc(b1-3)GalNAc
# Procedure, shortened: as §1
# [6] = biological target: GlcNAc(b1-3)Gal(b1-4)GlcNAc(b1-6)[GlcNAc(b1-3)Gal(b1-3)]GalNAc
# Procedure, shortened: as §1
# [7] = biological target: GlcNAc(b1-4)GlcNAc(b1-4)GlcNAc(b1-4)GlcNAc(b1-4)GlcNAc
# Procedure, shortened: as §1
# [8] = biological target: GlcNAc6S(b1-3)Gal(b1-4)GlcNAc
# Procedure, shortened: as §1
# [9] = biological target: Man(a1-2)Man(a1-2)Man(a1-6)[Man(a1-3)]Man
# Procedure, shortened: as §1
# Man(b1-4)GlcNAc = biological target: Man(b1-4)GlcNAc
# Procedure, shortened: as §1
# [10] = biological target: Neu5Ac(a2-3)Gal(b1-3)GalNAc(b1-4)[Neu5Ac(a2-3)]Gal(b1-4)Glc
# Procedure, shortened: as §1
# [11] = biological target: Neu5Ac(a2-3)Gal(b1-3)[GlcNAc(b1-6)]GalNAc
# Procedure, shortened: as §1
# [12] = biological target: Neu5Ac(a2-3)Gal(b1-3)[Neu5Ac(a2-6)]GalNAc
# Procedure, shortened: as §1
# [13] = biological target: Neu5Ac(a2-3)Gal(b1-3)]Neu5Ac(a2-3)Gal(b1-4)]GlcNAc
# Procedure, shortened: as §1
# [14] = biological target: Neu5Ac(a2-3)Gal(b1-4)GlcNAc(b1-2)Man
# Procedure, shortened: as §1
# [15] = biological target: Neu5Ac(a2-3)Gal(b1-4)GlcNAc(b1-2)Man(a1-3)[Neu5Ac(a2-3)Gal(b1-4)GlcNAc(b1-2)Man(a1-6)]Man(b1-4)GlcNAc(b1-4)[Fuc(a1-6)]GlcNAc
# Procedure, shortened: as §1
# [16] = biological target: Neu5Ac(a2-3)Gal(b1-4)GlcNAc(b1-2)Man(a1-3)[Neu5Ac(a2-6)Gal(b1-4)GlcNAc(b1-2)Man(a1-6)]Man(b1-4)GlcNAc(b1-4)GlcNAc
# Procedure, shortened: as §1
# [17] = biological target: Neu5Ac(a2-3)Gal(b1-4)GlcNAc(b1-2)[Neu5Ac(a2-3)Gal(b1-4)GlcNAc(b1-6)]Man(a1-6)[Neu5Ac(a2-3)Gal(b1-4)GlcNAc(b1-2)Man(a1-3)][GlcNAc(b1-4)]Man(b1-4)GlcNAc(b1-4)GlcNAc
# Procedure, shortened: as §1
# [18] = biological target: Neu5Ac(a2-3)Gal(b1-4)GlcNAc(b1-3)Gal(b1-4)[Fuc(a1-3)]GlcNAc
# Procedure, shortened: as §1
# Neu5Ac(a2-6)Gal = biological target: Neu5Ac(a2-6)Gal
# Procedure, shortened: as §1
# [19] = biological target: Neu5Ac(a2-6)Gal(b1-4)GlcNAc(b1-2)Man(a1-3)[Gal(b1-4)GlcNAc(b1-2)Man(a1-6)]Man(b1-4)GlcNAc(b1-4)GlcNAc
# Procedure, shortened: as §1
# [20] = biological target: Neu5Ac(a2-6)Gal(b1-4)GlcNAc(b1-3)Gal(b1-4)[Fuc(a1-3)]GlcNAc(b1-3)Gal(b1-4)[Fuc(a1-3)]GlcNAc
# Procedure, shortened: as §1
# [21] = biological target: Neu5Ac(a2-6)Gal(b1-4)GlcNAc6S
# Procedure, shortened: as §1
# [22] = biological target: Neu5Ac(a2-8)Neu5Ac(a2-3)Gal(b1-3)GalNAc(b1-4)[Neu5Ac(a2-3)]Gal(b1-4)Glc
# Procedure, shortened: as §1
binder,measurement,setting,value
B1,glycan array binding signal (z-score),[1],4.62
same,glycan array binding signal (z-score),[2],1.16
same,glycan array binding signal (z-score),[3],5.36
same,glycan array binding signal (z-score),[4],4.3
same,glycan array binding signal (z-score),[5],-0.617
same,glycan array binding signal (z-score),[6],-0.359
same,glycan array binding signal (z-score),[7],-0.442
same,glycan array binding signal (z-score),[8],-0.195
same,glycan array binding signal (z-score),[9],-0.597
same,glycan array binding signal (z-score),Man(b1-4)GlcNAc,-0.403
same,glycan array binding signal (z-score),[10],-0.275
same,glycan array binding signal (z-score),[11],3.89
same,glycan array binding signal (z-score),[12],-0.221
same,glycan array binding signal (z-score),[13],-0.455
same,glycan array binding signal (z-score),[14],-0.174
same,glycan array binding signal (z-score),[15],1.34
same,glycan array binding signal (z-score),[16],0.37
same,glycan array binding signal (z-score),[17],9.42
same,glycan array binding signal (z-score),[18],-0.414
same,glycan array binding signal (z-score),Neu5Ac(a2-6)Gal,0.575
same,glycan array binding signal (z-score),[19],1.01
same,glycan array binding signal (z-score),[20],-0.388
same,glycan array binding signal (z-score),[21],-0.336
same,glycan array binding signal (z-score),[22],-0.601
